# In PubChem BioAssay (NCI):
# The panel holds about 83,000 compounds, 20% with a hit somewhere; the sample as a whole holds those more often.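 Cell lines were cultured in 96-well plates, exposed to a single compound concentration, and assessed for percent growth 48 hours later.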 A number with no mark means an inactive call. Activity calls are given as the source filed them. Rule for the calls: active = growth percent below 10; inactive = the rest.
# Assays:
# Assay in all cases: NCI-60 one-dose screen, 48 h (100 = growth as untreated, 0 = no growth, -100 = all killed)
# Details in all cases: 10 µM unless noted
# [1] = test system: DU-145 prostate
# [2] = test system: K-562 leukemia
# [3] = test system: MALME-3M melanoma
# [4] = test system: MDA-MB-231 breast
# [5] = test system: RXF 393 renal
# [6] = test system: SF-268 CNS
# [7] = test system: SF-295 CNS
# [8] = test system: SF-539 CNS
# [9] = test system: UACC-257 melanoma
# [10] = test system: M14 melanoma
# [11] = test system: HCT-15 colon
# [12] = test system: HT29 colon
# [13] = test system: SNB-75 CNS
# [14] = test system: SNB-19 CNS
# [15] = test system: U251 CNS
# [16] = test system: PC-3 prostate
# [17] = test system: SK-MEL-5 melanoma
# [18] = test system: UACC-62 melanoma
# [19] = test system: LOX IMVI melanoma
# [20] = test system: SK-MEL-28 melanoma
Structure (SMILES),growth [1],growth [2],growth [3],growth [4],growth [5],growth [6],growth [7],growth [8],growth [9],growth [10],growth [11],growth [12],growth [13],growth [14],growth [15],growth [16],growth [17],growth [18],growth [19],growth [20]
Cn1cc(-c2nc(-c3c[nH]c4c(Cl)nccc34)cs2)c2ccccc21,92.6%,89.3%,113%,98.9%,90.4%,98.5%,103%,90.5%,71.8%,97.2%,98.6%,83.5%,108%,94.5%,86.3%,86.1%,91.2%,97.5%,102%,108%
O=C(c1ccc(F)cc1)C1CCN(CCn2c(=O)[nH]c3ccccc3c2=O)CC1,108%,100%,89.3%,110%,115%,103%,97.6%,103%,110%,104%,105%,98.4%,92.6%,110%,101%,87.4%,94.2%,102%,98.7%,108%
CCCN1C(=O)N(CCC)C2C1NC(=S)N2/N=C/C=C/c1ccccc1OC (stereo not given),14.2%,12.6%,40.4%,23.9%,-29.8% (active),62.9%,10.9%,-30.6% (active),60.5%,-0.388% (active),19.3%,2.43% (active),-17.4% (active),24.6%,11.9%,28.7%,26.9%,28.5%,41%,50%
CCN(CC)CCOc1ccc(/C(=C(\C)Cc2ccc(OC)cc2)c2ccc(O)cc2)cc1,53.4%,-56.7% (active),-76.7% (active),24%,6.99% (active),47.9%,-25.3% (active),-50.8% (active),-62.9% (active),-77.3% (active),5.11% (active),-70.5% (active),25.1%,26.6%,-30.3% (active),15.2%,-96.4% (active),-70.7% (active),-64.9% (active),-71% (active)
CCCCCCCCCCCCCCCCCCOc1ccccc1CC(=O)OCC[N+]1(C)CCCCC1,71.6%,22.6%,45.3%,10.3%,-3.91% (active),43.5%,73.6%,68.6%,80.6%,34.7%,86.3%,31.7%,46.3%,50.6%,36.9%,3.03% (active),-2.94% (active),33.8%,1.71% (active),62.5%
CSc1nc(CC(C)C)c(C#N)c(=O)n1C,70.7%,68.8%,58.4%,47.3%,58.7%,65.7%,73.9%,75.9%,78.6%,70.7%,46.1%,69.7%,61%,82.1%,81.8%,62.9%,70.9%,53.8%,68.4%,68.3%
COc1ccc(-n2c(=O)n(-c3ccc(-c4nc5ccc(F)cc5s4)cc3)c(=O)c3cccnc32)cc1,106%,99.7%,101%,97.1%,129%,106%,94.5%,107%,94.7%,107%,101%,87.3%,75.2%,98.5%,96.9%,94.5%,101%,87.4%,99.5%,107%
COc1ccc2c(c1)C(c1c[nH]c3ccccc13)(c1c[nH]c3ccccc13)CCO2,74.6%,29.5%,88.8%,35.1%,76.1%,52.2%,36.6%,71.7%,48.1%,39.7%,41.8%,23.8%,28%,66.4%,42.2%,31%,66.2%,44.9%,42.6%,54.2%
O=C1c2ccccc2-c2c1c1ccncc1c(=O)n2CCCn1ccnc1,58.6%,20.5%,98%,73.8%,55.6%,38.7%,56.2%,31.6%,93.5%,63.3%,40.8%,21%,50.3%,41.5%,20.4%,38%,28.5%,39.7%,6.42% (active),88.3%
COC(=O)c1nc(-c2ccc(C)cc2)oc1N1CCOCC1,98.1%,95.6%,115%,105%,89.6%,98.1%,99%,95.9%,100%,102%,84.8%,86.8%,84.6%,94.9%,100%,110%,103%,88%,107%,104%
CC(C)(C)c1ccc(C(=O)Nc2sc3c(c2C#N)CCC(=O)C3)cc1,64.2%,9.48% (active),-18.6% (active),-5.45% (active),-29.9% (active),22.4%,10.3%,-35.6% (active),19.8%,8.73% (active),-18.5% (active),5% (active),-6.69% (active),14.1%,16.4%,8.36% (active),-69.8% (active),9.35% (active),10.5%,28.8%
CCOC(=O)/C(=C\c1ccccc1Cl)P(=O)(OCC)OCC,36%,28.6%,71.2%,71%,42.8%,63.2%,96.7%,48.2%,61.9%,56.6%,34.4%,34.7%,51%,84.8%,66.3%,45.8%,79.5%,56.7%,0.286% (active),65.2%
COc1ccc(C2=NN(C=O)C(c3ccc(Oc4nc5c(c(=O)n(C)c(=O)n5C)n4C)c(OC)c3)C2)cc1 (stereo not given),60.9%,89.9%,102%,77.6%,110%,57.8%,75.5%,110%,-10.3% (active),68.9%,88.9%,71.8%,94.1%,69.1%,90.1%,78.4%,59.8%,88.5%,68.2%,97.8%
